Results filed as inconclusive are left out. The source made the active and inactive calls. The call rests on the fitted dose curve; in most records, active means well fitted inhibition curve with a large enough effect; inconclusive means small, poorly fitted or top-dose-only effect; inactive means no such curve, though single readings can be large or run the other way.
test system: Zika virus NS2B-NS3 protease (linked construct); test: Primary screen NINDS Rhodamine qHTS for Zika virus inhibitors (AID 1347160); conditions: purified NS2B-NS3 protease, Rhodamine110 substrate fluorescence; series mostly up to 33.1 µM; activity change, negative = inhibition: at the top concentration; further: nearly all actives have a fitted effect of over 55% in size
Text: Avindra Nath, Ph.D., National Institute of Neurological Disorders and Stroke (NINDS), Bethesda, MD
Radhakrishnan Padmanabhan, Ph.D., Georgetown University (GU), Washington D.C.
Zika Virus causes congenital defects, including microcephaly and is associated with Guillain-Barre syndrome, eningoencephalitis and myelitis in infected adult. […] Using a target-based approach, we hope to establish a screening paradigm to uncover novel, cell-active NS2B-NS3 protease (Zika Virus) specific inhibitors from NCATS' collection of small molecules using qHTS.
Four assay panel was created to identify potential Zika Virus inhibitors. Namely, (1) GU unlinked NS2B-NS3 AMC tagged protease qHTS, (2) GU unlinked NS2B-NS3 Rhodamine tagged protease qHTS, (3) NINDS linked NS2B-NS3 AMC tagged protease qHTS, (4) NINDS linked NS2B-NS3 Rhodamine tagged protease qHTS. Active compounds were re-acquired and re-screened to confirm inhibition. Inhibitors were further screened against various confirmatory and counterscreens in dose response format.
Early Translation Branch (ETB)
National Center for Advancing Translational Sciences (NCATS), Rockville, MD
National Institute of Health (NIH), Bethesda, Maryland
For the linked assay, Nath lab (NINDS) provided the purified linked NS2B-NS3 protease which is consists of hydrophilic domain of NS2B linked to the NS3 protease domain by a flexible (-[…]-) linker. Control compound aprotinin is obtained from Thermo Scientific (#78432; Waltham, Massachusetts). Rhodamine110 substrate ([N-Cbz]-Nle-Lys-Arg-Arg-Rhod110-Arg-Arg-Lys-Nle-[N-Cbz]) was purchased from either Genscript or Bachem.
1536-well Protease (Rhodamine110 Substrate) Assay:
Briefly, 3 microL of enzyme (25 nM final concentration), in assay buffer (10 mM Tris-HCl pH 8.0 with 0.01% Tween 20) were dispensed into a 1,536-well solid-bottom black plate (Greiner Bio One, Monroe, NC). Twenty-three nL of compounds (final concentration range 7.28 nM to 114 microM) or control Aprotinin (final concentration range 3.47 nM to 114 microM) were transferred via Wako Pin-tool (Wako Automation, Richmond, VA). Samples were incubated (room temperature, protected from light) for 15 minutes followed by a 1 microL Rhodamine110 substrate addition (1.5 microM final concentration). Plates were then immediately read on a ViewLux High-throughput CCD imager (PerkinElmer, Waltham, MA) equipped with FITC fluorescence optics (480(20) nm excitation, 540(25) nm emission), then incubated (room temperature, protected from light) for 15 minutes (~15% conversion). The change in fluorescence intensity over the 15-minute reaction period was normalized against no-inhibitor and no-enzyme controls and the resulting percent inhibition data were fitted to a 4-parameter Hill equation. Aprotinin was used as intraplate control.
On the % scale 0 is the no-effect control and ±100 the full control effect; potency means the concentration at half of the fitted maximal effect.

Compound	outcome	activity change, negative = inhibition	Potency
C=C1C(=O)O[C@@H]2C[C@]3(C)[C@@H](CCC(C)=O)[C@@H]3C[C@H]12	inactive		
CNC(C)C(=O)NC(C(=O)N1CCCC1C(=O)Nc1cccc2ncccc12)C(C)C (stereo not given)		18.9% [at 57.1 µM] (inactive)	
COc1cncc(C#Cc2ccccn2)c1		15.7% [at 57.1 µM] (inactive)	
CC1CC(=O)[C@]2(O)C(C(=O)OCCc3ccc(O)c(O)c3)=CO[C@@H](O[C@@H]3O[C@H](CO)[C@@H](O)[C@H](O)[C@H]3O)[C@H]12 (stereo not given in full)		21.5% (inactive)	
C=C1C2(C)CC3C4(C)C=CC(=O)OC(C)(C)C4CCC3(C)C1(C(=O)OC)C(=O)C(C)(O)C2=O (stereo not given)		8.45% (inactive)	
Cc1nnc(-c2ccc3occ(-c4ccc(S(C)=O)cc4)c3c2)o1 (stereo not given)		10.9% [at 57.1 µM] (inactive)	
COC(=O)[C@H](c1ccccc1Cl)N1CCC2SC(=O)C=C2C1 (stereo not given in full)		-1.72% [at 57.1 µM] (inactive)	
C=C1CCC2C(C)(C(=O)OC)CCCC2(C)C1CCC1=CCOC1=O (stereo not given)		4.74% (inactive)	
CC(C)c1ccc2c(c1)CCC1[C@](C)(C(=O)O)CCC[C@]21C (stereo not given in full)			12.4 µM (active)
CC(=O)/C=C/[C@H]1[C@](C)(O)[C@@H](O)[C@H](O)C2C(C)(C)CCC[C@@]21C (stereo not given in full)	inactive [at 33.1 µM]		
C=C1CC23CC1CCC2C12OC(=O)C(C)(C(O)C(O)C1O)C2C3C(=O)O (stereo not given)		13.8% (inactive)	
N[C@@H](CCNCc1ccc(Cl)cc1)C(=O)N1CCCCC1		9.07% [at 57.1 µM] (inactive)	
CC(C)C1NC(=O)C(CC2(O)c3ccccc3N3C(=O)C(Cc4ccccc4)NC32)NC1=O (stereo not given)		4.71% (inactive)	
O=C(/C=C/c1ccccc1)O[C@@H]1[C@@H](CO)O[C@@](CO)(O[C@H]2O[C@H](CO)[C@@H](O)[C@H](O)[C@H]2O)[C@H]1O		-24.4% (inactive)	
CC(=O)OCC1=C[C@@H]2OC(=O)C3=CO[C@@H](O[C@@H]4O[C@H](CO)[C@@H](O)[C@H](O)[C@H]4O)[C@H]1[C@@H]32		12.9% (inactive)	
CC1OC(OC2CCC3(C)C(CCC4(C)C3C=CC35OCC6(CCC(C)(C)CC63)CCC45C)C2(C)CO)C(OC2OC(CO)C(O)C(O)C2O)C(O)C1OC1OC(CO)C(O)C(O)C1O (stereo not given)		-24.9% [at 15.1 µM] (inactive)	
CC1(C)C2CCC1(C)C(OC(=O)C(O)(CC(=O)O)CC(=O)O)C2 (stereo not given)		-0.89% (inactive)	
CC1(C)CC[C@]2(C(=O)O)CC[C@]3(C)C(=CCC4[C@@]5(C)CC[C@H](O[C@@H]6O[C@H](C(=O)O)[C@@H](O)[C@H](O[C@@H]7O[C@H](CO)[C@H](O)[C@H](O)[C@H]7O)[C@H]6O[C@@H]6O[C@H](CO)[C@@H](O)[C@H](O)[C@H]6O)C(C)(C)C5CC[C@]43C)[C@@H]2C1 (stereo not given in full)		-13% [at 10.7 µM] (inactive)	
CC1=CC23[C@H](C=C(C(=O)O)[C@@H]2COC(=O)[C@]3(O)CO)[C@@H]1C (stereo not given in full)	inactive		
COc1cc2nc(=NC(=O)c3cccnc3)n3c(c2cc1OC)NCC3		2.47% [at 57.1 µM] (inactive)	

Compound	outcome	activity change, negative = inhibition	Potency
N#CN1CCC[C@@H](n2nc(-c3ccc(Oc4ccc(F)cc4F)cc3)c(C(N)=O)c2N)C1		20.6% [at 57.1 µM] (inactive)	
C[C@@H]1O[C@@H](O[C@@H]2[C@@H](O)[C@H](O[C@H]3[C@H](O[C@H]4CC[C@@]5(C)C(CC[C@]6(C)C5CC=C5[C@@H]7CC(C)(C)CC[C@]7(C(=O)O[C@@H]7O[C@H](CO)[C@@H](O)[C@H](O)[C@H]7O)CC[C@]56C)C4(C)C)O[C@H](C(=O)O)[C@@H](O)[C@@H]3O)OC[C@H]2O)[C@H](O)[C@H](O)[C@H]1O (stereo not given in full)		-12.8% [at 15.1 µM] (inactive)	
C=C1CC23CC1CCC2C12OC(=O)C(C)(C(O)CC1O)C2C3C(=O)O (stereo not given)	inactive [at 33.1 µM]		
C=C1CCC2(OC1)OC1CC3C4CC=C5CC(O)CC(O[C@@H]6OC[C@H](OC(=O)C(O)C(C)CC)[C@H](O)[C@H]6O[C@@H]6O[C@@H](C)[C@H](O)[C@@H](O)[C@H]6O)C5(C)C4CCC3(C)C1C2C (stereo not given in full)		-23.1% [at 15.1 µM] (inactive)	
CC1(C)C(=O)CCC2(C)C1C(O)C=C1COC(=O)C12O (stereo not given)	inactive		
CN1CCN(C2=Nc3ccccc3Nc3ccc(O)cc32)CC1		30.2% [at 57.1 µM] (inactive)	
O=S(=O)(O)c1ccc(Nc2ncnc3c2ncn3[C@@H]2O[C@H](CO)[C@@H](O)[C@H]2O)cc1		9.3% [at 57.1 µM] (inactive)	
CSCC1OC(n2cnc3c(=O)[nH]cnc32)C(O)C1O (stereo not given)		34.4% [at 57.1 µM] (inactive)	
C=C[C@@](C)(CCC=C(C)C)O[C@@H]1O[C@H](CO[C@@H]2OC[C@H](O)[C@H](O)[C@H]2O)[C@@H](O)[C@H](O)[C@H]1O		-1.8% (inactive)	
CC(=O)OC1C(C)C2C(OC3OC(CO)C(O)C(O)C3O)OC=C(C(=O)O)C2C1OC(=O)c1ccccc1 (stereo not given)		-3.91% (inactive)	
CC(=O)NC1C(OC2CCC3(C)C(CCC4(C)C3CC=C3C5CC(C)(C)CCC5(C(=O)O)C(O)CC34C)C2(C)C)OC(CO)C(O)C1O (stereo not given)		-13.2% [at 15.1 µM] (inactive)	
COc1cc(OC)cc(-c2ccc3c(-c4ccc(F)cc4)[nH]nc3n2)c1		2.22% [at 57.1 µM] (inactive)	
COc1cc(/C=C/CO[C@@H]2O[C@H](CO)[C@@H](O)[C@H](O)[C@H]2O)cc(OC)c1O[C@@H]1O[C@H](CO)[C@@H](O)[C@H](O)[C@H]1O	inactive [at 33.1 µM]		
CC(=O)O[C@@H]1[C@H](OC(C)=O)C[C@@]2(C)C(CC[C@@H](C)[C@]23Cc2c(O)cc4c(c2O3)CN([C@@H](CCC(=O)O)C(=O)O)C4=O)C1(C)C (stereo not given in full)		-6.23% [at 15.1 µM] (inactive)	
C=C[C@H]1[C@H](O[C@@H]2O[C@H](CO)[C@@H](O)[C@H](O)[C@H]2O)OC=C(C(=O)OC)[C@H]1CCO		11.3% (inactive)	
OC[C@H]1O[C@@H](O[C@H]2[C@H](O)[C@@H](CO)O[C@@H](OCc3ccccc3)[C@@H]2O[C@@H]2OC[C@](O)(CO)[C@H]2O)[C@H](O)[C@@H](O)[C@@H]1O		4.39% (inactive)	
COc1cccc(CNc2ccc(S(=O)(=O)Nc3nc4ccccc4s3)cc2)c1O			6.31 µM (active)
CC(=O)O[C@H]1C[C@@H](O)C(C)(C)C2C[C@@H](OC(C)=O)[C@]3(C)C(CC[C@@]4(C)[C@H](c5ccoc5)OC(=O)[C@H]5O[C@]543)[C@]21C (stereo not given in full)		15.8% (inactive)	
Cc1ccc(-c2c(-c3nn(C)c4ncnc(N5CCC(N6CCCCC6)C5)c34)cnn2C)cc1 (stereo not given)		-3.44% [at 57.1 µM] (inactive)	
CC(=O)[C@@H]1C[C@H](C(C)(C)O[C@@H]2O[C@H](CO)[C@@H](O)[C@H](O)[C@H]2O)CC[C@@]2(CO)OC(=O)C[C@@H]12		8.79% (inactive)	
